# Results taken from PubChem BioAssay (NCI).
# The panel holds about 83,000 compounds, 20% with a hit somewhere; the sample as a whole holds those more often.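 Single-concentration screen, 48 h exposure, 96-well plates. Endpoint: percent growth. Below 10 = active.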 Values without a mark were called inactive. Activity calls are given as the source filed them.
# Experiments:
# Experiment in all cases: NCI-60 one-dose screen, 48 h (100 = growth as untreated, 0 = no growth, -100 = all killed)
# Settings in all cases: 10 µM unless noted
# HCT-15 colon = system: HCT-15 colon
# HT29 colon = system: HT29 colon
# SNB-75 CNS = system: SNB-75 CNS
# SNB-19 CNS = system: SNB-19 CNS
# U251 CNS = system: U251 CNS
# PC-3 prostate = system: PC-3 prostate
# SK-MEL-5 melanoma = system: SK-MEL-5 melanoma
# UACC-62 melanoma = system: UACC-62 melanoma
# LOX IMVI melanoma = system: LOX IMVI melanoma
# SK-MEL-28 melanoma = system: SK-MEL-28 melanoma
# SK-MEL-2 melanoma = system: SK-MEL-2 melanoma
# EKVX NSCLC = system: EKVX NSCLC
# SN12C renal = system: SN12C renal
# UO-31 renal = system: UO-31 renal
# TK-10 renal = system: TK-10 renal
# ACHN renal = system: ACHN renal
# CAKI-1 renal = system: CAKI-1 renal
# A498 renal = system: A498 renal
# CCRF-CEM leukemia = system: CCRF-CEM leukemia
# MOLT-4 leukemia = system: MOLT-4 leukemia
SMILES,growth (HCT-15 colon),growth (HT29 colon),growth (SNB-75 CNS),growth (SNB-19 CNS),growth (U251 CNS),growth (PC-3 prostate),growth (SK-MEL-5 melanoma),growth (UACC-62 melanoma) [%],growth (LOX IMVI melanoma),growth (SK-MEL-28 melanoma) [%],growth (SK-MEL-2 melanoma) [%],growth (EKVX NSCLC) [%],growth (SN12C renal) [%],growth (UO-31 renal),growth (TK-10 renal) [%],growth (ACHN renal),growth (CAKI-1 renal),growth (A498 renal),growth (CCRF-CEM leukemia),growth (MOLT-4 leukemia) [%]
Cc1cccc(N=NC(=S)NNc2cccc(C)c2)c1,108%,97.9%,88.7%,106%,114%,102%,108%,101,105%,125,111,98.3,102,81.6%,136,92.1%,94.5%,87.3%,86.6%,98.4
CSC1=N/C(=C\c2cccc(OCc3ccc(Cl)cc3)c2)C(=O)N1,81.4%,76.7%,82.5%,90.4%,84.5%,76%,77.7%,70.4,84.2%,100,87.9,75.5,80.9,67.2%,78.9,87.1%,80.6%,62.1%,98.3%,90.5
COc1cccc(C2C(C#N)=C(N)Oc3cc4c(cc32)OCO4)c1 (stereo not given),16.4%,8.91% (active),8.73% (active),39.2%,23.4%,27.4%,4.73% (active),33.6,23.1%,43,64.7,47.9,23.8,39.3%,80,29.3%,52.4%,1.43% (active),17.4%,19.4
O=C(Nc1ccc(Br)cc1)c1ccc(Cl)c(Cl)c1,32.3%,40.1%,38.6%,35%,32.4%,-22% (active),49.4%,43.6,33.3%,73,102,24,60.7,59.1%,107,18.1%,8.9% (active),65.7%,1.53% (active),23.3
O=C1Nc2ccccc2/C1=C\c1nc(C2CCN(S(=O)(=O)c3ccc(F)cc3)CC2)n2ccccc12,90.5%,67.7%,-10.4% (active),-6.15% (active),41.3%,65.6%,75.3%,39.1,49.2%,60.3,17.8,63.3,46,68.2%,60.1,55.6%,57.8%,82.9%,95.1%,100
CC(NC(=O)c1ccccc1)C(=O)Nc1ccccc1 (stereo not given),115%,103%,88.3%,107%,101%,92.8%,104%,104,99.6%,115,104,105,109,94.9%,103,103%,107%,103%,90.4%,101
C[N+](C)(C)CC(=O)N/N=C\c1ccco1,102%,92.6%,83.2%,112%,98.7%,95.8%,101%,101,101%,105,111,103,106,82.8%,95.2,107%,98%,98.7%,100%,102
COc1cc([N+](=O)[O-])cc(OC)c1OC,107%,96%,92.2%,114%,106%,94.9%,113%,101,100%,104,114,104,101,86.5%,106,119%,89.5%,79.9%,105%,103
COc1ccc(Oc2nc(Nc3ccc(N4CCOCC4)cc3)ncc2NC(=O)Nc2cccc(OC)c2)cc1,84%,54.2%,80.1%,72%,48.8%,48.4%,22.5%,46.8,76.7%,61.4,39.2,84.6,50.7,75.8%,75.9,68%,62.2%,66.3%,68.1%,40.4
CN(C)c1ccc(C2(Cl)c3ccccc3N(C)c3ccccc32)cc1,64.5%,12.1%,71.2%,45.5%,1.47% (active),7.45% (active),79.9%,35.2,27.6%,52.4,61.2,47.8,19.1,71.8%,64.3,55.6%,81.2%,77.2%,27.7%,49.7
N#CCCn1cnc2c(N)ncnc21,98.3%,101%,93.8%,99.4%,98.8%,94.2%,113%,96.7,97.1%,107,106,104,94.2,116%,114,94%,97%,112%,96.7%,92.1
Nc1c(Br)cc2c(c1Br)Cc1cc(Cl)ccc1-2,109%,111%,72.4%,88.5%,101%,82.6%,90.5%,96.2,89.3%,98.6,114,69.1,89.8,77.6%,130,81.3%,74.6%,121%,94.2%,97.4
Cc1c2c(cc3c1[nH]c1ccccc13)C=NCC2,95.1%,61.2%,84%,93.4%,92.5%,91%,88.1%,107,87.4%,118,109,80,90.8,80%,113,96.9%,92.9%,71.7%,75.9%,83.3
Cn1cnc([N+](=O)[O-])c1S(=O)(=O)Oc1cccc2ccccc12,1.87% (active),10.9%,83.2%,98.8%,57.6%,57.4%,93%,80.7,-45.1% (active),85.1,85,97.1,79.2,-31% (active),96.3,4.28% (active),-20.9% (active),97.6%,-1.53% (active),32.8
CN(C)CCNC(=O)n1cc(-c2ccncc2)c(-c2cc(O)cc(Cl)c2)n1,77.1%,88.5%,103%,106%,81.6%,112%,77.3%,36.4,76.3%,35.2,96.3,107,91.9,104%,92.6,80.6%,109%,82.2%,88%,86.4
